Compounds without any hit were thinned out: in the full panel of roughly 79,000, 15% have a hit. Activity calls are given as the source filed them. Rule as the data show it: active = growth inhibition above about 70%; inactive = the rest.
Tests used:
[1] = NCI Yeast Anticancer Drug Screen. Data for the rad50 strain (AID 155);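 also: 0% = growth of vehicle-only cultures of the same strain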; details: S. cerevisiae rad50 strain growth inhibition, hits give high values
Method in brief: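 DNA repair mutant yeast, compound exposure, growth read-out; inhibition is taken relative to vehicle.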

[2] = NCI Yeast Anticancer Drug Screen. Data for the mec2-1 strain (AID 157); details: S. cerevisiae mec2-1 strain, hits give high values
Method in brief: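 Compounds were applied to mec2-1 yeast cells. Their growth was then compared with that of vehicle-treated cultures to give growth inhibition.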

[3] = NCI Yeast Anticancer Drug Screen. Data for the sgs1 mgt1 strain (AID 161);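 also: 0% = growth of cultures given vehicle only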; details: S. cerevisiae sgs1 mgt1 strain, hits give high values
Method in brief: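 Compounds are added to genetically altered yeast, and growth is compared with cultures given vehicle alone to give percent inhibition.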

[4] = NCI Yeast Anticancer Drug Screen. Data for the cln2 rad14 strain (AID 165);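 also: 0% = growth equal to vehicle treated cultures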; details: S. cerevisiae cln2 rad14 strain, hits give high values
Method in brief: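 Strain: cln2 rad14 yeast, altered in cell cycle control and DNA damage repair. Read-out: growth inhibition vs vehicle.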

[5] = NCI Yeast Anticancer Drug Screen. Data for the bub3 strain (AID 167); details: S. cerevisiae bub3 mutant strain, hits give high values
Method in brief: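 In this screen, a yeast mutant lacking normal mitotic checkpoint function is challenged with compound. Relative growth versus vehicle gives the inhibition value.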

[6] = NCI Yeast Anticancer Drug Screen. Data for the mlh1 rad18 strain (AID 175); details: S. cerevisiae mlh1 rad18 strain growth inhibition, hits give high values
Method in brief: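 A repair-deficient yeast strain is exposed to test compound, and growth is scored relative to vehicle-treated controls.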

[7] = at 5.0 µM (retest, dose inferred, filed as 0.5)
[8] = at 50.0 µM (retest, dose inferred, filed as 5.0)

Measured: growth inhibition

C=C1CC2(OC1=O)C(=O)N(C)c1ccccc12 (configuration not stated)
inactive: [1]; [7] -118% | [1]; [8] 63% | [2]; [7] -31% | [2]; [8] 52% | [3]; [7] -38% | [3]; [8] 67% | [4]; [7] -49% | [4]; [8] 22% | [4]; at 50.0 µM 15% | [5]; [7] -47% | [6]; [7] -111%
active: [1]; at 50.0 µM 84.5% | [2]; at 50.0 µM 87.5% | [3]; at 50.0 µM 82.6% | [5]; [8] 73% | [5]; at 50.0 µM 88.2% | [6]; [8] 71% | [6]; at 50.0 µM 91.7%

C=CCN1CCC(OC(=O)C(O)(C#CC)C2CCCC2)CC1 (configuration not stated)
active: [1]; [8] 72% | [3]; [8] 71% | [3]; at 50.0 µM 71.9% | [4]; [8] 76% | [5]; [8] 78%
inactive: [1]; [7] 40% | [1]; at 50.0 µM 68.9% | [2]; [7] 31% | [2]; [8] 62% | [2]; at 50.0 µM 50.9% | [3]; [7] 40% | [4]; [7] 35% | [4]; at 50.0 µM 58.6% | [5]; [7] 21% | [5]; at 50.0 µM 61.8% | [6]; [7] 17% | [6]; [8] 66% | [6]; at 50.0 µM 64%

[O-][N+]1=C2CCC/C(=N/O)C2(O)C2CCCCC21N1CCOCC1 (configuration not stated)
inactive: [1]; [7] 26% | [1]; [8] 20% | [1]; at 50.0 µM -8.05% | [2]; [7] 29% | [2]; [8] 19% | [2]; at 50.0 µM -39.8% | [3]; [7] 24% | [3]; [8] 21% | [3]; at 50.0 µM -2.1% | [4]; [7] 23% | [4]; [8] 26% | [4]; at 50.0 µM 25.5% | [5]; [7] 22% | [5]; [8] 14% | [5]; at 50.0 µM -7.1% | [6]; [7] 28% | [6]; [8] 26% | [6]; at 50.0 µM -3.2%

Cc1nc2c(Cl)nc(Cl)nc2s1
active: [1]; [8] 98% | [1]; at 50.0 µM 98.5% | [2]; [8] 98% | [2]; at 50.0 µM 98.5% | [3]; [8] 97% | [3]; at 50.0 µM 98.7% | [4]; [8] 97% | [4]; at 50.0 µM 95.5% | [5]; [8] 98% | [5]; at 50.0 µM 98.3% | [6]; [8] 97% | [6]; at 50.0 µM 98.2%
inactive: [1]; [7] -10% | [2]; [7] 35% | [3]; [7] 20% | [4]; [7] -8% | [5]; [7] 15% | [6]; [7] 23%

COC(=O)C1=C(C(=O)OC)C2C(C)=CC(C)=CN2C(C(=O)OC)=C1C(=O)OC (configuration not stated)
inactive: [1]; [7] -1% | [1]; [8] -7% | [1]; at 50.0 µM 11.2% | [2]; [7] 0% | [2]; [8] 2% | [2]; at 50.0 µM 5.8% | [3]; [7] -10% | [3]; [8] 4% | [3]; at 50.0 µM 2.3% | [4]; [7] -2% | [4]; [8] -5% | [5]; [7] 2% | [5]; [8] -3% | [5]; at 50.0 µM -6.7% | [6]; [7] -4% | [6]; [8] -4% | [6]; at 50.0 µM 25.4%
active: [4]; at 50.0 µM 74.3%

O=c1cc(Cl)c(Cl)nn1-c1ccccc1
inactive: [1]; [7] 9% | [2]; [7] 12% | [2]; at 50.0 µM 50.5% | [3]; [7] 7% | [3]; at 50.0 µM 40.3% | [4]; [7] 6% | [4]; [8] 60% | [5]; [7] 4% | [5]; at 50.0 µM 45.5% | [6]; [7] 2% | [6]; at 50.0 µM 41.2%
active: [1]; [8] 80% | [1]; at 50.0 µM 89.2% | [2]; [8] 75% | [3]; [8] 71% | [4]; at 50.0 µM 71.8% | [5]; [8] 84% | [6]; [8] 86%

CCCC1CCCC1(CC(=O)c1ccccc1)C(=O)O (configuration not stated)
inactive: [1]; [7] 21% | [1]; [8] 52% | [2]; [7] 19% | [2]; [8] 46% | [2]; at 50.0 µM 64.8% | [3]; [7] 25% | [3]; [8] 47% | [4]; [7] 24% | [4]; [8] 54% | [5]; [7] 63% | [6]; [7] 47%
active: [1]; at 50.0 µM 70.3% | [3]; at 50.0 µM 81.7% | [4]; at 50.0 µM 82.3% | [5]; [8] 76% | [5]; at 50.0 µM 90.2% | [6]; [8] 72% | [6]; at 50.0 µM 82.5%

O=[N+]([O-])c1ccccc1Oc1ccc([N+](=O)[O-])c(C(F)(F)F)c1
inactive: [1]; [7] -4% | [2]; [7] -2% | [3]; [7] 0% | [3]; [8] -24% | [4]; [7] -8% | [4]; [8] 45% | [4]; at 50.0 µM 45.9% | [5]; [7] 2% | [6]; [7] -1%
active: [1]; [8] 83% | [1]; at 50.0 µM 80.1% | [2]; [8] 74% | [2]; at 50.0 µM 82.7% | [3]; at 50.0 µM 92.5% | [5]; [8] 92% | [5]; at 50.0 µM 95.3% | [6]; [8] 90% | [6]; at 50.0 µM 92.7%

[Pt].c1ccc(P(CCP(CCP(c2ccccc2)c2ccccc2)CCP(c2ccccc2)c2ccccc2)c2ccccc2)cc1
inactive: [1]; [7] 6% | [2]; [7] 36% | [3]; [7] 19% | [4]; [7] 6% | [5]; [7] 0% | [6]; [7] 17%
active: [1]; [8] 83% | [1]; at 50.0 µM 71.2% | [2]; [8] 91% | [2]; at 50.0 µM 84.2% | [3]; [8] 89% | [3]; at 50.0 µM 80% | [4]; [8] 91% | [4]; at 50.0 µM 78% | [5]; [8] 92% | [5]; at 50.0 µM 80.2% | [6]; [8] 89% | [6]; at 50.0 µM 79%
